Source: PubChem BioAssay AID431 (Sanford-Burnham Center for Chemical Genomics, 2006)
Hit rate of the full screen: of about 63,000 compounds, about 1,100 (1.7%) were called active. The sample holds actives, similar compounds and a random draw of the others, so the mix is not that of the screen. Measured potencies and affinities stand elsewhere. Values without a mark were called inactive.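 How the source made its calls: active means compounds whose percent cytotoxicity in the single-dose primary screen, scaled between solvent and toxic-drug controls, exceeds 50; inactive means the rest.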

test: viability loss of HPDE-C7K cells – cell-based, fluorescence, HTS, primary screen (AID 431); conditions: HPDE-C7K KRASV12 cells, Alamar Blue viability, 48 h; at 10 µM; stronger effect = higher value;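 further: 0% = DMSO solvent wells and 100% = doxorubicin-treated wells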

SMILES | cytotoxicity
COc1ccc(-n2cnnc2SCC(=O)N(C)C2CCS(=O)(=O)C2)cc1 (configuration not stated) | 3.5%
O=C(CSc1ncc(-c2ccc(F)cc2)[nH]1)Nc1cccc(O)c1 | 25.6%
Cc1ccc(-c2nc3cc(C)ccc3o2)cc1 | 8.8%
C=CCn1c(=N)c(C(=O)OCC)cc2c(=O)n3cccc(C)c3nc21 | 9.2%
C=CCn1c(=O)c(C(=O)Nc2nnc(C)s2)c(O)c2ccccc21 | 9.1%
COC(=O)c1c(NC(C)=O)sc2c1CCCC2 | 3.4%
CCS(=O)(=O)N1CCN(c2ccccc2F)CC1 | -12.1%
O=c1c(C=NCCCn2ccnc2)c(-c2ccccc2)[nH]n1-c1nc2ccccc2s1 | 63.3% (active)
Cc1ccc(CNC(=O)C2C3C=CC(C3)C2C(=O)O)cc1 (configuration not stated) | 1.9%
O=C1C(=C(O)c2ccccc2)C(=O)c2ccccc21 | 2%
O=C1NC(c2ccncc2)Nc2ccccc21 (configuration not stated) | -12.1%
COc1ccc(OC)c(-c2cc(C(=O)N3CCCc4ccccc43)no2)c1 | -6.9%
COc1ccccc1C(=O)Nc1ccc(S(=O)(=O)Nc2cc(C)on2)cc1 | 3.1%
c1csc(CSc2nc3ccccc3s2)c1 | -17.1%
COc1ccc(C(=O)c2ccc(OC)c(N)c2)cc1N | 66.7% (active)
CCc1cc(C)cc(OCCNC(=O)c2ncn[nH]2)c1 | 30%
COCC(=O)Nc1sc2c(c1C(=O)OC)CCCC2 | -0.8%
C/C=C/Cn1c(N(C)Cc2ccccc2)nc2c1c(=O)[nH]c(=O)n2C | 5.8%
O=C(CNS(=O)(=O)c1cccs1)N1CCCC1 | -3.8%
CCN(CC)c1ccc2cc(NC(=O)CCC(=O)O)c(=O)oc2c1 | 15.5%
CCOC(=O)C1=C(CSc2nc(C)ccc2C#N)OC(N)=C(C#N)C1c1cccc(OC)c1OC (configuration not stated) | 57.6% (active)
Cc1cc(C)c(NC2=NCC(=O)N2C2CCCCC2)c(C)c1 | -9.5%
Cc1c(NC(=O)c2ccc3c(c2)OCO3)cccc1-c1nc2ccccc2o1 | -4.5%

SMILES | cytotoxicity
Cc1ccccc1S(=O)(=O)Cc1ccc(C(=O)N2CCN(c3cccc(C)c3C)CC2)o1 | 73.9% (active)
Cn1c(C(=O)N2CCN(c3ncccn3)CC2)cc2c(=O)n(C)c3ccccc3c21 | 17.4%
O=C1c2ccccc2-c2ncnc3cccc1c23 | -4.9%
Cc1ccc(Cl)cc1N1CCN(C(=O)c2cn(C)c(=O)c3c2c2ccccc2n3C)CC1 | 110% (active)
COc1cccc(C(=O)Nc2ccc(C)cc2)c1 | 4.1%
C=CCn1c(SCC(=O)Nc2ccc(C(=O)OCC)cc2)nnc1-c1cccs1 | -6.9%
C=CCOC(=O)C1=C(C)NC(SCC(=O)Nc2ccc(C)c(Cl)c2)=C(C#N)C1c1ccco1 (configuration not stated) | -1.3%
Oc1ccc(CN2CCCc3ccccc32)c2cccnc12 | 36.7%
N#Cc1c(N)nc2c(c1N)CC(=O)N2c1ccccc1-c1ccccc1 | 5.8%
CCOc1ccc(-c2cc(C(=O)N3CCN(C)CC3)c3ccccc3n2)cc1 | -12.4%
Cc1cc(NC(=O)CCCS(=O)(=O)c2nc(-c3cccs3)cc(C(F)(F)F)n2)no1 | 4.1%
CCn1c(C(=O)NCc2ccccn2)cc2sccc21 | -5.6%
Nc1nnc(SCc2cccnc2)s1 | -0.3%
CCC(=O)NC1(C(F)(F)F)C(=O)Nc2c1c(=O)n(C)c(=O)n2C (configuration not stated) | -2.3%
CNC(=O)C1CC(=O)N(Cc2ccc3c(c2)OCO3)C(=Nc2ccc(F)cc2)S1 (configuration not stated) | -2.3%
N#Cc1c(N2CCCCC2)nc(N2CCCCC2)c2c1CCN(Cc1ccccc1)C2 | -4.7%
CCCCCOc1ccc(OC(=O)c2ccncc2)cc1 | -0.5%
CC1(C)COCN1S(=O)(=O)c1ccc(C(=O)Nc2nnc(-c3ccc(Cl)s3)o2)cc1 | 93.6% (active)
COC(=O)C(C)NC(=O)C(C)NC(=O)OCc1ccccc1 (configuration not stated) | 8%
CC(C)c1nc2sc3c(SCC(=O)NCc4ccco4)ncnc3c2c2c1CCC2 | 7.4%
CCc1nc(N2CCCC2)c(C#N)c2c1CCCC2 | -11.1%
O=C(Nc1ccc(N2CCN(C(=O)c3ccccc3)CC2)c(Cl)c1)c1ccco1 | -11%
Cc1cc(NC(=O)c2ccc(Cn3nc(C)c(Br)c3C)o2)no1 | 6.8%

SMILES | cytotoxicity
CCOC(=O)c1c(C)n(CC(O)c2ccccc2)c2ccc(O)cc12 (configuration not stated) | -7.5%
CCCCNc1ncnc2c1cnn2-c1ccc(Cl)cc1 | 28.5%
COc1ccc(OC)c(NS(=O)(=O)c2ccc3c(c2)CCC(=O)N3)c1 | 3.2%
CN1CCN(c2nc(-c3cccs3)cc(C(F)(F)F)n2)CC1 | 3.2%
CC(C)c1nc(SCc2c(F)cccc2Cl)c2c(=O)n(C)c(=O)n(C)c2n1 | 70.4% (active)
CC(Oc1ccc(Cl)cc1Cl)c1nc(-c2ccccn2)no1 (configuration not stated) | 23.6%
CCCn1c(Sc2nnnn2-c2ccccc2)n[nH]c1=O | -14.1%
C=CCn1cnc2c(c1=O)c1nc3ccccc3nc1n2-c1ccccc1 | -1.9%
COc1ccc(-n2nnnc2-c2cccc(OC)c2)cc1 | 60.7% (active)
c1ccc(-c2cc(-c3nc(-c4cccnc4)no3)c3ccccc3n2)cc1 | -19.7%
CN1CCN(CCCN2c3ccccc3Sc3ccc(Cl)cc32)CC1 | 82.7% (active)
CCOC(=O)C(Cc1ccccc1)NC(=O)CCc1c(C)nc2ncnn2c1C (configuration not stated) | -0.7%
CNc1cc(C)nc(-n2nc(C)cc2C)n1 | -14.9%
O=C(NCC1CCCO1)C1CCN(C(=O)c2ccc(Cl)cc2)CC1 (configuration not stated) | -4.1%
O=C1CC(c2ccccc2)n2nc(N3C(=O)CCC3=O)nc2N1 (configuration not stated) | 2.8%
Cc1cc(O)cc(=O)n1Cc1ccco1 | -8.3%
COc1ccc(-n2ccnc2SCC(=O)NCc2ccc3c(c2)OCO3)cc1 | 3.4%
COc1cccc(OCc2nc3ncc(Br)cc3[nH]2)c1 | 64.8% (active)
Cc1c(NC(=O)c2ccc(Br)o2)c(=O)n(-c2ccccc2)n1C | 12.6%
CCOc1ccc2[nH]c3c(N4CCN(c5ccccn5)CC4)ncnc3c2c1 | 77.1% (active)
COC(=O)C1C(=O)c2c([nH]c(C(=O)OCCOC(C)C)c2C)CC1C (configuration not stated) | -0.2%
CCNc1nc(NC(C)C)nc(N(C#N)Cc2ccccc2)n1 | 3%
N#C/C(=C\c1ccco1)Sc1nc2ccccc2s1 | 43.6%

SMILES | cytotoxicity
CCOC(=O)CSC1=C(C#N)C(c2ccc3c(c2)OCO3)CC(=O)N1 (configuration not stated) | 27.9%
Cc1ccccc1Cc1c(C)nc2c(C(=O)N3CCN(Cc4ccc5c(c4)OCO5)CC3)cnn2c1C | -9.2%
OC(CN1CCOCC1)CN1CCOCC1 | 13.2%
Cc1cc(=O)c2cc(Cl)ccc2[nH]1 | -4.6%
COc1ccccc1OCc1nc2c3c(-c4ccccc4)c(-c4ccccc4)oc3ncn2n1 | 9.1%
CCOc1ccc2c(c1)N(C(=O)CN1C(=O)CCC1=O)C(C)(C)C=C2C | -12.2%
CCN(CC)c1ccc(C(=O)Nc2cccc(F)c2)cc1 | 57.4% (active)
O=S(=O)(c1ccc(-c2cn3ccccc3n2)cc1)N1CCOCC1 | -9.8%
Cc1nc(-c2c(-c3ccc(O)cc3O)noc2C(F)(F)F)cs1 | 1.3%
CC(C)CC(NC(=O)C1CCC(C)CC1)C(=O)Nc1ccccn1 (configuration not stated) | -19.7%
COc1ccc(C(=O)CSc2nnc(-c3ccco3)n2C)cc1 | 5.8%
CN(Cc1ccccc1)C(=O)Nc1ccccc1 | 9.8%
COc1ccc(OC)c(Nc2nc(-c3ccc(O)c(O)c3)cs2)c1 | 59.5% (active)
COc1ccccc1C(c1nnnn1CS(=O)(=O)c1ccc(C)cc1)N1CCSCC1 (configuration not stated) | -16.2%
Nc1ccc(N2CCCCC2)cc1N1CCCCC1 | 34.3%
O=C(NCc1ccc(Cl)cc1)c1ccc(COCC(F)(F)F)o1 | 7.2%
Cc1ccc(C)c(N2CCN(C(=O)c3ccc(CS(=O)(=O)c4ccccc4C)o3)CC2)c1 | 52.8% (active)
CCCOC(=O)CCCCC1SCC(NC(=O)OC)C1NC(=O)OC (configuration not stated) | 5.4%
COC(=O)c1ccc(Oc2cc(C)nc(-n3nc(C)cc3C)n2)cc1 | 32.6%
CCOc1cccc(C(=O)Nc2ccc(N(CC)CC)cc2)c1 | 87.5% (active)
COCC(C)NC(=O)CCS(=O)(=O)c1nc(-c2ccc(OC)cc2)cc(C(F)(F)F)n1 (configuration not stated) | 52.3% (active)
CC(C)c1nc(N2CCN(C(=O)c3ccco3)CC2)c2c3c(sc2n1)CCCC3 | -14.3%
CC1CCN(CC(O)COC2CCC(C(C)(C)C)CC2)CC1 (configuration not stated) | 50.3% (active)
